The values that follow come from PubChem BioAssay (NCI).

What all share (assay): NCI-60 one-dose screen, 48 h (100 = growth as untreated, 0 = no growth, -100 = all killed)
Holding throughout (details): 10 µM

In test [1] the test system is RPMI-8226 leukemia.
For test [2], the system named is OVCAR-8 ovarian.
In test [3] the test system is OVCAR-5 ovarian.
Test [4] deals with OVCAR-4 ovarian.
The test system of test [5] is SK-OV-3 ovarian.
Test [6] has as its system IGROV1 ovarian.
Test [7] has as its system OVCAR-3 ovarian.
Test [8] concerns HS 578T breast.
Test [9] has as its system NCI/ADR-RES ovarian.
The subject of test [10] is T-47D breast.
Test [11] has as its system BT-549 breast.
Test [12] has as its system MDA-MB-435 melanoma.
In test [13] the test system is SW-620 colon.
For test [14], the system named is MCF7 breast.
Test [15] has as its system HCT-116 colon.
Test [16] relates to HCC-2998 colon.
The subject of test [17] is KM12 colon.
Test [18] deals with MDA-MB-468 breast.

Compounds without any hit were thinned out: in the full panel of roughly 83,000, 20% have a hit.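 Single-concentration screen, 48 h exposure, 96-well plates. Endpoint: percent growth. Below 10 = active.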 Unmarked numbers belong to inactive results. The source made the active and inactive calls.

For `Cc1cccc2cc(-c3cc(-c4ccccc4)nc(=O)[nH]3)c(Cl)nc12`, the growth in [1] was 17.8%; in test [2], 72.8%; in test [3] it was 93%; in test [4], 103%; in [5], 118%; in [6], 101%. Also, the growth is 91.4% in test [7]; 89.8% in test [8]; 73.5% in [9]; 76.7% in [10]; 84.4% in test [11]; 99.8% in test [12]. In addition, the growth in [13] is 87.7%; in test [14] it was 29.3%; in test [15], 63.4%; in test [16] it was 102%; in [17], 73.5%; in [18], 83.6%.
`C[C@H]1[C@H](C)CC[C@]2(COC(=O)CCC(=O)NCC#CCN3CCNCC3)CC[C@]3(C)C(=CC[C@@H]4[C@@]5(C)CCCNC(C)(C)[C@@H]5CC[C@]43C)[C@H]12`: the growth in test [1] is -22.9% (active); in [2] it was 69%; in test [3], 53.8%; in [4], 66.1%; in test [5], 51.4%; in test [6], 44.3%. For the same compound, the growth was 75.6% in test [7]; 60.8% in test [8]; 66.9% in [9]; 40% in test [10]; 55.4% in test [11]; 32.4% in [12]. The growth was -2.55% (active) in test [13]; 1.4% (active) in test [14]; 10.5% in [15]; -41.7% (active) in test [16]; 32.4% in test [17]; 17.9% in test [18].
Regarding `COc1ccc(N(C)c2cc(C#N)nc3ccccc23)cc1N`, the growth is 19.9% in test [1]; 14.1% in [2]; 34.6% in [3]; 55% in test [4]; 23.8% in test [5]; 17.1% in test [6]. Further, the growth is 7.72% (active) in test [7]; 36.9% in [8]; -31.7% (active) in test [9]; 20.8% in [10]; 94.1% in test [11]; -22.4% (active) in test [12]. Further, the growth is 19% in [13]; 9.87% (active) in [14]; 6.17% (active) in [15]; 7.99% (active) in test [16]; 9.27% (active) in test [17]; 3.98% (active) in [18].
In the case of `CN(CCF)c1ccc(/C=C/C(=O)c2ccc(N)cc2O)cc1`, the growth is 62.8% in test [1]; 70.6% in test [2]; 90% in [3]; 68.8% in test [4]; 105% in test [5]; 94.3% in test [6]. For the same compound, the growth was 80.8% in test [7]; 112% in test [8]; 71.7% in test [9]; 50.7% in test [10]; 64.1% in test [11]; 81.8% in [12]. Moreover, the growth in test [13] is 90.3%; in [14], 71.1%; in test [15], 73%; in test [16], 88.5%; in test [17], 44.4%; in test [18], 51.4%.
For the compound `CC1(C)CC[C@]2(C(=O)Nc3ccccc3)CC[C@]3(C)C(=CC[C@@H]4[C@@]5(C)CC[C@H](N)C(C)(C)[C@@H]5CC[C@]43C)[C@H]2C1`, the growth was 19.7% in test [1]; -66.5% (active) in test [2]; 84.4% in test [3]; 76.8% in test [4]; 96.5% in [5]; 96% in test [6]. Further, the growth in test [7] is 105%; in test [8] it was 93.2%; in test [9] it was 66.5%; in test [10], 81.5%; in test [11], 113%; in [12], 59.1%. For the same compound, the growth in test [13] was 8.55% (active); in [14] it was -73.8% (active); in [15] it was -99.5% (active); in [16], -64.3% (active); in [17], 36.1%; in test [18] it was 1.83% (active).
Consider `O=C(Nc1ccccc1)Nc1nc2ccccc2s1`, for which the growth in [1] was 78.3%; in test [2], 90.2%; in [3], 92.4%; in [4] it was 78.2%; in [5] it was 78.4%; in test [6], 54.8%. The growth in [7] was 110%; in [8], 86.9%; in [9], 91.8%; in [10], 25.5%; in test [11] it was 89.6%; in test [12], 97.2%. The growth in [13] is 111%; in test [14], 21.4%; in test [15] it was 85.9%; in test [16], 85%; in [18], -1.66% (active).
As to `C=C(C)[C@@H]1CC[C@]2(C)[C@H](CC=C3[C@@H]4CC(C)(C)CC[C@]4(C(=O)N4CCOCC4)CC[C@]32C)[C@@]1(C)CCCN`, the growth in [1] is -51.2% (active); in [2], -66.3% (active); in test [3], -98.9% (active); in [4], -89.4% (active); in test [5] it was -94.6% (active); in test [6], -91.2% (active). The growth in test [7] was -84.8% (active); in test [8], -63.4% (active); in test [9] it was -59.8% (active); in test [10] it was -88.1% (active); in test [11], -85.3% (active); in test [12] it was -99.5% (active). The growth in test [13] is -65.1% (active); in [14] it was -70.7% (active); in test [15], -54.2% (active); in [16] it was -81.1% (active); in test [17] it was -82.3% (active); in test [18], -96% (active).
Take `CN1CCN(c2ccc(Nc3nc(NCCCNC(=O)c4ccc(F)cc4)c4sccc4n3)cc2)CC1`: the growth is -22.5% (active) in test [1]; 47.5% in test [2]; 78.2% in [3]; 80.1% in test [4]; 102% in [5]; 77.8% in [6]. For the same compound, the growth in test [7] is 61.6%; in test [8], 84.1%; in [9] it was 76.2%; in test [10] it was 51.5%; in test [11] it was 108%; in test [12] it was 51.1%. Also, the growth is 58.3% in [13]; 31% in [14]; 33.5% in test [15]; 66.4% in [16]; 53.7% in [17]; 59.1% in test [18].
